# Experimental data reported in PubChem BioAssay (NCI).
# This is part of a sample that, as a whole, favours compounds with a hit. Of some 83,000 tested, about 20% had one in any assay.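 Cells were grown in 96-well plates and exposed to the test compound at a single concentration for 48 hours; results are reported as percent growth, with values below 10 considered active.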 Values without a mark were called inactive. Calls of active or inactive are those of the source.
# Tests used:
# Assay in all cases: NCI-60 one-dose screen, 48 h (100 = growth as untreated, 0 = no growth, -100 = all killed)
# Settings in all cases: 10 µM unless noted
# T-47D breast = tested on: T-47D breast
# BT-549 breast = tested on: BT-549 breast
# MDA-MB-435 melanoma = tested on: MDA-MB-435 melanoma
# SW-620 colon = tested on: SW-620 colon
# MCF7 breast = tested on: MCF7 breast
# HCT-116 colon = tested on: HCT-116 colon
# HCC-2998 colon = tested on: HCC-2998 colon
# KM12 colon = tested on: KM12 colon
SMILES,growth (T-47D breast),growth (BT-549 breast),growth (MDA-MB-435 melanoma),growth (SW-620 colon),growth (MCF7 breast),growth (HCT-116 colon),growth (HCC-2998 colon),growth (KM12 colon)
CCCCN1C(=O)/C(=c2\sc3n(c2=O)C2C(NN=3)N(CC)C(=O)N2CC)c2cccc(C)c21 (stereo not drawn),41.4%,82.4%,-31% (active),39.7%,21.1%,24.8%,61.1%,33.3%
O=C1Nc2ccccc2/C1=C/c1ccc(OCC(=O)c2ccccc2)cc1,97.6%,118%,102%,102%,88.7%,94.4%,105%,99.9%
COC(=O)CCCNCCCn1ccc2cc(NCc3cccc(-c4ccccc4)c3C)ccc21,58%,90.2%,70.9%,66.5%,56.9%,53%,90.2%,85.9%
COc1ccc(C2C(C#N)=C(/N=C/c3ccc(Cl)cc3)Oc3c2sc2c(C)cccc32)cc1 (stereo not drawn),17.9%,49.5%,-23.5% (active),31.2%,21.5%,13.4%,16.7%,23.1%
COc1ccc(-c2cc(-c3ccc(N4CCOCC4)cc3)n3c(n2)nc2ccccc23)cc1OC,81%,82.3%,93.1%,99.2%,90.1%,96%,110%,99%
N#C/C(=C\c1ccc(-c2ccc(Cl)cc2)o1)C(=O)Nc1ncc(Cc2ccc(Br)cc2)s1,18.7%,24.7%,11.3%,-40% (active),30.5%,-33% (active),62.4%,9.51% (active)
Cc1csc(/N=C(N)/N=C(\N)c2cccnc2)n1,85.5%,77.6%,6% (active),53.2%,82.1%,55.1%,90.2%,48.8%
CN1CCN(Cc2ccc(NC(=O)c3cncc(C#Cc4cnc5ccc(OC6CCOCC6)nn45)c3)cc2C(F)(F)F)CC1,-56.1% (active),-82.7% (active),-81.6% (active),-18.2% (active),-67.1% (active),-89.5% (active),-68.5% (active),-68.5% (active)
CN1CCN(c2ccc(Nc3nc(NCCCNS(=O)(=O)c4ccc(C(F)(F)F)cc4)c4sccc4n3)cc2)CC1,-29% (active),-88.1% (active),-62.4% (active),-33.5% (active),-70% (active),-73.8% (active),-63.5% (active),-25.2% (active)
Cn1c(SCC(=O)c2ccc(F)cc2)nc2ccccc2c1=O,62.5%,97%,108%,108%,72.7%,89.1%,104%,98.1%
O=C(Nc1ccccc1)Nc1nc2ccc([N+](=O)[O-])cc2[nH]1,14.7%,77.8%,55.3%,56%,53.7%,39.4%,60.4%,45.2%
COc1ccc2c(c1)c(-c1nn3cc(-c4ccncc4)nc3s1)cn2C,42.4%,71.5%,96.3%,69.5%,19.3%,55.1%,87.2%,83.3%
CN(C)c1ccc(-c2cc(-c3c[nH]c4ccccc34)nc(N)c2C#N)cc1,39.9%,27.8%,13.6%,21.4%,28%,14.5%,49.7%,18.2%
COc1ccc2sc(NC(=O)CCCCCCNC(=O)C(O)(O)C(F)(F)F)nc2c1,8.02% (active),7.95% (active),1.37% (active),5.18% (active),9.01% (active),0.844% (active),-45.9% (active),-15.1% (active)
O=C(CSc1nnc(-c2ccc(Cl)cc2)n1-c1ccccc1)Nc1ccc(Cl)cc1,30.9%,70.2%,42.3%,58.6%,53.3%,1.07% (active),70.1%,57.6%
COc1ccc(/C(=N\NC(N)=S)c2ccc(Cl)cc2)cc1OC,18.1%,14.2%,-35.1% (active),15.9%,14.4%,14.9%,52.6%,19.4%

SMILES,growth (T-47D breast),growth (BT-549 breast),growth (MDA-MB-435 melanoma),growth (SW-620 colon),growth (MCF7 breast),growth (HCT-116 colon),growth (HCC-2998 colon),growth (KM12 colon)
Clc1ccc2c(N/N=C/c3c[nH]c4ccccc34)ccnc2c1,-54.5% (active),-89.1% (active),-92.9% (active),-74.8% (active),-72% (active),-91.9% (active),-92.3% (active),-77.2% (active)
N#Cc1cnc2ccc(-c3cnc4n[nH]nc4c3)cc2c1N1CCc2cc(F)c(Cl)cc21,1.2% (active),3.78% (active),19.5%,26.8%,8.34% (active),23.7%,22.5%,17.4%
N/C(=N\C(N)=N\c1nc2ccccc2s1)c1ccc(Cl)cc1,68.3%,94.4%,96.3%,103%,69.3%,74.7%,102%,68.4%
O=S(=O)(NCCCNc1nccc(-c2[nH]c(-c3ccccc3)nc2-c2ccc(F)c(O)c2)n1)c1ccc(C(F)(F)F)cc1,50.7%,55.9%,-40.6% (active),59.8%,7.95% (active),19.1%,97.8%,36.6%
C#C[C@]1(O)CC[C@H]2[C@@H]3CC=C4c5sc(Nc6cc(Cl)ccc6OC)nc5CC[C@]4(C)[C@H]3CC[C@@]21C,31.2%,3.68% (active),-0.171% (active),-20.7% (active),-15.1% (active),7.63% (active),54.3%,31.9%
C/C(CC1(O)C(=O)Nc2ccccc21)=N\O (stereo not drawn),83.7%,101%,104%,94.5%,95.2%,98.1%,111%,101%
N#C/C(=N\Nc1ccc(F)cc1)C(=O)Nc1cc(-c2ccccc2)nn1-c1ccccc1,-5.1% (active),7.63% (active),6.98% (active),17.5%,0.117% (active),7.78% (active),19.5%,9.32% (active)
CC(C)NC(=O)c1cc(-c2ccc(NC(=O)Nc3ccc(F)cc3)cc2)nc2cccnc12,97.8%,104%,98.7%,108%,79.9%,95.5%,108%,95.7%
COc1ccc(Cn2cc(C#N)c(N)c2C(C)=O)cc1,96.8%,114%,104%,111%,90.4%,108%,107%,98.7%
O=C(/C=C/c1cc(Cl)ccc1Cl)Nc1ncc(Cc2ccc(Cl)cc2)s1,63.8%,-46.5% (active),-37% (active),20.8%,16.2%,2.67% (active),13.3%,13.1%
CN1CCN(CCNc2nc(-c3cccc(NS(=O)(=O)c4cccc5c(N(C)C)cccc45)c3)cs2)CC1,39.6%,58.6%,66%,70.5%,11.1%,32.2%,49.5%,77.3%
CC1=C(C)C(=O)C(Nc2cccc(C(=O)OC(C)(C)C)c2)=CC1=O,65%,82.6%,87.1%,94.8%,46%,75.2%,103%,88.7%
CN1CCN(Cc2ccc(NC(=O)c3cncc(C#Cc4cnc5ccc(OCC6COC6)nn45)c3)cc2C(F)(F)F)CC1,-1.42% (active),-71.5% (active),-92.3% (active),-29.8% (active),-70.8% (active),-78.6% (active),-77.4% (active),-73.6% (active)
CCCCCCCCCCCC(=O)NC(C)(C)C(=O)N1CCCC1C(=O)NC(C)(C)C(=O)NC(C)(C)C(=O)N1CCCC1C(=O)NC(C)(C)C(=O)NC(C)(C)C(=O)N1CCCC1C(=O)NC(C)C(=O)NCCC(=O)NC(C)C(=O)NC(C)(C)C(=O)NC(C)(C)C(=O)NC(C)(C)C(=O)NCCC(=O)NC(C)(C)C(=O)NC(C)(C)C(=O)NC(C)(C)C(=O)NC(C)C(=O)NCCC(=O)O (stereo not drawn),-64.3% (active),-97.1% (active),-89.9% (active),-92.3% (active),-81.5% (active),-94.8% (active),-92.4% (active),-98.5% (active)
CN1CCN(c2ccc(C(=O)/C=C/c3cc(F)cc(C(F)(F)F)c3)cc2)CC1,51.9%,71.2%,24%,20%,8.55% (active),22.8%,86.6%,35.5%
